This is an account of results in paper PMC7862700, “An all-to-all approach to the identification of sequence-specific readers for epigenetic DNA modifications on cytosine”.

Holding throughout (test): DAPPL (digital affinity profiling via proximity ligation, sequencing); 10 mM Tris-HCl pH 7.5, 50 mM NaCl, 1 mM DTT, 4% glycerol, room temperature, 30 min; GST-TFs on glutathione beads, 16-mer random dsDNA library, 0.1% formaldehyde crosslink after washing; high values mean tight binding
Common to all, as to details: protein: recombinant; tags: N-terminal GST; dsDNA, one strand shown

For one assay, the target named is T1, GABPA (Homo sapiens, UniProt Q06546 1-454).
T1 sequence: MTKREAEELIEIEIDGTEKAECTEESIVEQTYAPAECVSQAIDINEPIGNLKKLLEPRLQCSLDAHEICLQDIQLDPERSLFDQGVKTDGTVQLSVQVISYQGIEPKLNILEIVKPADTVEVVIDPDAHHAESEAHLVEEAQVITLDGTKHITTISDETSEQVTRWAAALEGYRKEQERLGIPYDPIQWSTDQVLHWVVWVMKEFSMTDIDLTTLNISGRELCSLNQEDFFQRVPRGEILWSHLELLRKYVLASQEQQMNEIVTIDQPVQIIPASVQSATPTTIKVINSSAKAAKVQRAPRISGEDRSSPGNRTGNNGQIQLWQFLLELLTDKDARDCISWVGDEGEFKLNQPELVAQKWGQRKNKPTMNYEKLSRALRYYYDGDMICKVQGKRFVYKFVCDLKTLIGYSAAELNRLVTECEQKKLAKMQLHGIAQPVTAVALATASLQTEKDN
Put shortly: (§1)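 A tag-only sample was pooled with DNA-barcoded human transcription factors that had been expressed in yeast as GST fusions and captured on glutathione beads. The pools were incubated for 30 min at room temperature with 200 nmole of a random double-stranded 16-mer DNA library in Tris/NaCl/DTT/glycerol buffer, then washed, crosslinked with 0.1% formaldehyde, proximity-ligated (BsaI/T4 ligase, 1 h, 37 °C), PCR-amplified and sequenced on an Illumina NextSeq500. Binding signal is each hexamer's read frequency for a factor divided by its frequency for the tag-only sample.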

The next assay deals with T2, ERG (Homo sapiens, UniProt P11308 1-479).
T2 sequence: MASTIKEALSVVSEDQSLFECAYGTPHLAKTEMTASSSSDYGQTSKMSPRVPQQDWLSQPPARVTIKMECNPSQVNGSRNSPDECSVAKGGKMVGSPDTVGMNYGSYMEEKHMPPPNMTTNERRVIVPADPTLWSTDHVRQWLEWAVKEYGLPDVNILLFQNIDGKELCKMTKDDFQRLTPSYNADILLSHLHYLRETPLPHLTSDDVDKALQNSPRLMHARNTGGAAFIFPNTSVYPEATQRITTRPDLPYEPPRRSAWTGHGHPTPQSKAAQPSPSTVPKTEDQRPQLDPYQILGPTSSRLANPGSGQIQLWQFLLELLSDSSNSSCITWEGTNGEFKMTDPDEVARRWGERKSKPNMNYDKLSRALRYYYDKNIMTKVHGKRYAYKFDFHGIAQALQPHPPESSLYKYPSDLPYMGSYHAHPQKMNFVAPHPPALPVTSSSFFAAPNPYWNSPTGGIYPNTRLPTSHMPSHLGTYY
Put shortly: as §1

For the next assay, the target named is ELF1 (Homo sapiens, UniProt P32519 1-619). The method, boiled down:
as §1

The next assay has as its target T3, EHF (Homo sapiens, UniProt Q9NZC4 1-300).
T3 sequence: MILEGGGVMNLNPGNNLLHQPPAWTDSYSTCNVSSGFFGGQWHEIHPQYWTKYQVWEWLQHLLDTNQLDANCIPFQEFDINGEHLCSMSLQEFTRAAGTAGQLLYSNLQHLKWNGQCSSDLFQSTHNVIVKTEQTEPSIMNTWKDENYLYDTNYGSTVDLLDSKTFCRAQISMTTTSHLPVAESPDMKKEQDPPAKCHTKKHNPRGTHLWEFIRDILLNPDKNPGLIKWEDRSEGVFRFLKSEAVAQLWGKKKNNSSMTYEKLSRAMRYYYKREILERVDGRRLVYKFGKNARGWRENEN
Put shortly: as §1

The target of a further assay is T4, ELK3 (Homo sapiens, UniProt P41970 1-407).
T4 sequence: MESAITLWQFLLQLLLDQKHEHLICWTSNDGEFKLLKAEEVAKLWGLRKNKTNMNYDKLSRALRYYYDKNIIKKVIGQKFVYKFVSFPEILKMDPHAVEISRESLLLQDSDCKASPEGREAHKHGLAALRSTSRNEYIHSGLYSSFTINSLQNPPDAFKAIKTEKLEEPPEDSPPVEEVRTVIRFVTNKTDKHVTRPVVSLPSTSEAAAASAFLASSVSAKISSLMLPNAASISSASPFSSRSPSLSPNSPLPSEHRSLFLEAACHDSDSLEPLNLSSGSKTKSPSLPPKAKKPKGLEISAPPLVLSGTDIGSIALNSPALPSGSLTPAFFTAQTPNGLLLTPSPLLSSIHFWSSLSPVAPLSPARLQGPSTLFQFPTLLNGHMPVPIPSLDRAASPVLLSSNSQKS
The method, boiled down:
as §1

In another assay the target is T5, SPIC (Homo sapiens, UniProt Q8N5J4 1-248).
T5 sequence: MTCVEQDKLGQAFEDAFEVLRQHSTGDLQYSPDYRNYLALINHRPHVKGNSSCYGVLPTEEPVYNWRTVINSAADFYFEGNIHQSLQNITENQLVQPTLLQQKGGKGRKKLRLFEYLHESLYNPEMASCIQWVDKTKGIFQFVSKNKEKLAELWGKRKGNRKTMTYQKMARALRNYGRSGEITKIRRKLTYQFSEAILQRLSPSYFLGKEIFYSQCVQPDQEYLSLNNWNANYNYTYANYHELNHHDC
The method, boiled down:
as §1

The next assay addresses ETV1 (Homo sapiens, UniProt P50549 1-477). Put shortly: as §1
A further assay addresses T6, ERF (Homo sapiens, UniProt P50548 1-548).
T6 sequence: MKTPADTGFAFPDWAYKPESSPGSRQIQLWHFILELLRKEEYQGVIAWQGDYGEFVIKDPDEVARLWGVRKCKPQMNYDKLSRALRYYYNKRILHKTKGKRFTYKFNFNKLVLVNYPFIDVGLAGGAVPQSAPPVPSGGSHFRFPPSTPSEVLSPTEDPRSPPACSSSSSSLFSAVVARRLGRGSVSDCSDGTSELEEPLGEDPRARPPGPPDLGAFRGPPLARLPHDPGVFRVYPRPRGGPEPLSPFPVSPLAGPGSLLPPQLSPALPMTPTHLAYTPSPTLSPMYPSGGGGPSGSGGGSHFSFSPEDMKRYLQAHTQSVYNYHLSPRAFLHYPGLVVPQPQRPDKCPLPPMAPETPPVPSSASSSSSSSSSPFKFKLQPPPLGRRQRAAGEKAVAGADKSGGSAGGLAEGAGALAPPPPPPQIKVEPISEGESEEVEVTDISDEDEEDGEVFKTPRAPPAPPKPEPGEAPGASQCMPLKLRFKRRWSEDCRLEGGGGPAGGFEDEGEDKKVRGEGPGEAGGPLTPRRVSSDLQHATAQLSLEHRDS
The method, boiled down:
as §1

In a further assay the target is T7, ETV3L (Homo sapiens, UniProt Q6ZN32 1-361).
T7 sequence: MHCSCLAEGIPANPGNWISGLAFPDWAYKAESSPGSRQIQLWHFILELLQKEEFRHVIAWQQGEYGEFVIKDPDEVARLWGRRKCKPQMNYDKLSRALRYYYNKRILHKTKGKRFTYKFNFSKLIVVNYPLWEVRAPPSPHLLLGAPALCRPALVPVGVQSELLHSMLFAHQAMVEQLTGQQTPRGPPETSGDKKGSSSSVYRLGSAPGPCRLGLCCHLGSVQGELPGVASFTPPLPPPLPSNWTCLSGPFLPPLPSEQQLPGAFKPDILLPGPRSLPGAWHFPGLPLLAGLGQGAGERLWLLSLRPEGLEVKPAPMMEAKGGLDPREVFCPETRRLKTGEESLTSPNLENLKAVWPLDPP
Put shortly:
as §1

Another assay deals with T8, ETS2 (Homo sapiens, UniProt P15036 1-469).
T8 sequence: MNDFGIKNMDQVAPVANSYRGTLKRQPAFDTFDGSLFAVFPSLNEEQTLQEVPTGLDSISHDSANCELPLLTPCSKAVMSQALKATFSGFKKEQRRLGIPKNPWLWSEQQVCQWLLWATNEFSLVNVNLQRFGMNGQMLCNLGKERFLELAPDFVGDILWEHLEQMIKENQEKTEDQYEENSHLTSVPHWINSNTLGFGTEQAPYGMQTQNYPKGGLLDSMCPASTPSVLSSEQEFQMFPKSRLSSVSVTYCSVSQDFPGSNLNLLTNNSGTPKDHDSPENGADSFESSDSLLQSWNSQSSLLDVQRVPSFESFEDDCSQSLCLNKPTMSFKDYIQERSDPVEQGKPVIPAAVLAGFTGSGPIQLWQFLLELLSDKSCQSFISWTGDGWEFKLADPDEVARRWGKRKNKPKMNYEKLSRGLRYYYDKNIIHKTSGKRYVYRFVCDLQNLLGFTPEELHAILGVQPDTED
Put shortly:
as §1

The next assay addresses T9, ETV7 (Homo sapiens, UniProt Q9Y603 1-341).
T9 sequence: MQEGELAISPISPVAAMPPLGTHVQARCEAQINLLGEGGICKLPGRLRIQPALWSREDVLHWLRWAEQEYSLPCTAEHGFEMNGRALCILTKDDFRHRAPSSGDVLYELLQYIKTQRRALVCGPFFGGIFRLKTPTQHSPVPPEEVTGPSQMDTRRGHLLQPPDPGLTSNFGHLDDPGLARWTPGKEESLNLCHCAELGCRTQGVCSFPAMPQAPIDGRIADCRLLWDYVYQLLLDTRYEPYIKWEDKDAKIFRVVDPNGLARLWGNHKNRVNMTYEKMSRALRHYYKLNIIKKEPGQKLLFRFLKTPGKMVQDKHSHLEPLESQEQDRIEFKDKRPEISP
Put shortly: as §1

The next assay deals with T10, ETV3 (Homo sapiens, UniProt P41162-2 1-143).
T10 sequence: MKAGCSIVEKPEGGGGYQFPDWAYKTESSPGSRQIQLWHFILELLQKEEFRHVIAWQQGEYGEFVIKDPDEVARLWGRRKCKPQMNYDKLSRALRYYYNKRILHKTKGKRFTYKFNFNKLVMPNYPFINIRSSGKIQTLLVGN
The method, boiled down:
as §1

Sequence of ELF1 (P32519 whole entry): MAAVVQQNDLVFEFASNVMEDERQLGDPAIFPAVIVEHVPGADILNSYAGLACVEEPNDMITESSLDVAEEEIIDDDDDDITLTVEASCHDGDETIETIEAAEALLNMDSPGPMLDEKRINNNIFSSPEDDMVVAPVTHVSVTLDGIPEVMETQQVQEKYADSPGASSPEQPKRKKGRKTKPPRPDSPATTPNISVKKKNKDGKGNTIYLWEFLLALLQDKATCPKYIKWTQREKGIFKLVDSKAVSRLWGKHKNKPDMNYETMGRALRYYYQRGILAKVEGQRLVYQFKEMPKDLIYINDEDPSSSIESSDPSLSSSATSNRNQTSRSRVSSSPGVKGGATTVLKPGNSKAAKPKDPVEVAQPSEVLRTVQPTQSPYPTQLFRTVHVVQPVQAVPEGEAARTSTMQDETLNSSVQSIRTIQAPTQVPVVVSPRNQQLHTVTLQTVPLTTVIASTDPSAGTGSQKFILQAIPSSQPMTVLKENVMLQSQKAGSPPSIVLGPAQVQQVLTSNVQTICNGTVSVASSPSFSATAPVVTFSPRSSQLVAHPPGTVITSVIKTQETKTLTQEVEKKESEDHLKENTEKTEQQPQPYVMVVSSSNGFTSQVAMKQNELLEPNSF
Sequence of ETV1 (P50549 whole entry): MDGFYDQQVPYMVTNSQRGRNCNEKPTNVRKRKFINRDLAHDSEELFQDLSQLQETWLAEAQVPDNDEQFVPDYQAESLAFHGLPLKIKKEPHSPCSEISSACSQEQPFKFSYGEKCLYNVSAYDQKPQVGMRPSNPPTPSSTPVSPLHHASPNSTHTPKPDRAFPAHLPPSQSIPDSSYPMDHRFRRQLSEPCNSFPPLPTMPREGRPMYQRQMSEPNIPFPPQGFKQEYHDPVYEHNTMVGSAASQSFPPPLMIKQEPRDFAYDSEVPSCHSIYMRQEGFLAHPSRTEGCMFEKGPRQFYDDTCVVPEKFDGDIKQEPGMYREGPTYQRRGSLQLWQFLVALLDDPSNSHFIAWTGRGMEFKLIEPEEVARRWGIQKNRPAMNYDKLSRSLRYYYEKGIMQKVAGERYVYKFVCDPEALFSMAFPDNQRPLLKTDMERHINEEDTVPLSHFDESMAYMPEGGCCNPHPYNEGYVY

Take TCTAGA: the binding signal is 1.02 fold enrichment (6-mer frequency, TF over GST control) with GABPA; 1 fold enrichment (6-mer frequency, TF over GST control) in the assay with ERG; 1 fold enrichment (6-mer frequency, TF over GST control) in the assay with ELF1; 1.11 fold enrichment (6-mer frequency, TF over GST control) with EHF; 1.18 fold enrichment (6-mer frequency, TF over GST control) in the assay with ELK3; 1.05 fold enrichment (6-mer frequency, TF over GST control) in the assay with SPIC. Besides, the binding signal in the assay with ETV1 is 1.02 fold enrichment (6-mer frequency, TF over GST control); with ERF, 1.03 fold enrichment (6-mer frequency, TF over GST control); in the assay with ETV3L it was 1.03 fold enrichment (6-mer frequency, TF over GST control); with ETS2 it was 1.05 fold enrichment (6-mer frequency, TF over GST control); with ETV7 it was 1.03 fold enrichment (6-mer frequency, TF over GST control); with ETV3 it was 1.04 fold enrichment (6-mer frequency, TF over GST control).
